{"source": "PubChem BioAssay (NCI)", "note": "Where “and” joins values, the source holds several entries; their conditions need not be identical. Equal entries are not always repeated. About 83,000 compounds went through this panel and 20% of them were active in at least one assay; those are over-represented in the sample as a whole.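 The endpoint reported here, percent growth, reads 100 for growth as untreated, 0 for no net growth and -100 for all cells dead.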 Calls of active or inactive are those of the source. The calls were made as follows: active = growth percent below 10; inactive = the rest."}
{"test_system": "MDA-MB-468 breast", "experiment": "NCI-60 one-dose screen, 48 h (100 = growth as untreated, 0 = no growth, -100 = all killed)", "conditions": "10 µM unless noted"}
{"smiles": "CCOS(=O)(=O)c1c(C(C)C)cc(C(C)C)cc1C(C)C", "growth": "102% (inactive)"}
{"smiles": "COc1ccc(C2CC(c3cccc(Nc4ccnc5cc(Cl)ccc45)c3)=NN2c2ccccc2)cc1", "note": "(stereo not given)", "growth": "63.3% (inactive)"}
{"smiles": "CCOC(=O)c1sc2ncnc(Nc3ccc4c(cnn4C(=O)Nc4ccccc4)c3)c2c1C", "growth": "78.1% (inactive)"}
{"smiles": "CC(C)c1ccc(C(=O)Nc2sc3c(c2C(N)=O)CCC(=O)C3)cc1", "growth": "-47.6% (active)"}
{"smiles": "COc1ccc2c(c1)cn1c3ccc(OC)cc3[nH]c(=O)c21", "growth": "-12% (active)"}
{"smiles": "C=C1C(=O)O[C@H]2[C@H]1CC/C(COC(=O)Nc1nc3ccccc3[nH]1)=C\\CC[C@@]1(C)O[C@@H]21", "growth": "36.9% (inactive)"}
{"smiles": "O=c1cc(-c2nccc3c2[nH]c2ccccc23)c2cc(Cl)ccc2o1", "growth": "2.37% (active)"}
{"smiles": "C#Cc1cccc(Oc2ccc(NC(=O)CCl)cc2)c1", "growth": "-7.9% [8.25 µM] (active)"}
{"smiles": "CS(=O)(=O)c1nccc(-c2c(-c3cccc(OCc4ccc(Cl)c(C(F)(F)F)c4)c3)nc3sccn23)n1", "growth": "-66.1% (active)"}
{"smiles": "c1ccc(-c2n(Cc3ccc4ccccc4c3)c3ccccc3[n+]2Cc2ccc3ccccc3c2)cc1", "growth": "-35.4% (active)"}
{"smiles": "CCCCOC(=O)c1ccc(C(C)C)cc1", "growth": "100% (inactive)"}
{"smiles": "FC(F)(F)c1ccc2c(c1)N(CCCN1CCN(C3CC3)CC1)c1ccccc1S2", "growth": "54.1% (inactive)"}
{"smiles": "COc1ccc(N=Nc2ccc(O)c(=O)cc2)cc1", "growth": "-31.9% (active)"}
{"smiles": "Cc1ccnc(NC(c2ccccc2)c2ccc3cccnc3c2O)c1", "note": "(stereo not given)", "growth": "24.9% (inactive)"}
{"smiles": "N=c1c2ccccc2nc2n1CCCCC2", "growth": "103% (inactive)"}
{"smiles": "NS(=O)(=O)c1ccc(C(=O)NN2C(=O)c3ccccc3C2=O)cc1", "growth": "122% (inactive)"}
{"smiles": "Cc1nc(N/N=C/c2cn(-c3ccccc3)nc2-c2cc3ccccc3oc2=O)sc1N=Nc1ccccc1", "growth": "89.7% (inactive)"}
{"smiles": "O=C(O)c1cc2ccccc2cc1Nc1ccccc1", "growth": "102% (inactive)"}
{"smiles": "C=CCOc1ccc2c(c1)CC[C@@H]1[C@@H]2CC[C@@]2(C)[C@H]1CC[C@]2(C)O", "growth": "81.2% (inactive)"}
{"smiles": "N=C(N)N1CCc2ccccc2C1", "growth": "41% (inactive) and 107% (inactive)"}
{"smiles": "Fc1ccc(/C=C/[C@@H]2C[C@@H](F)CCO2)cc1", "growth": "84% (inactive)"}
{"smiles": "O=C(Nc1cc(C(F)(F)F)cc(C(F)(F)F)c1)c1cc(Cl)ccc1O", "growth": "-24% (active) and -1.83% (active)"}
{"smiles": "C=C(C)COc1ccc(C(C)(C)C)cc1", "growth": "91.2% (inactive)"}
{"smiles": "CCN1CCN(C(=O)[C@]23CC[C@@H](C)[C@H](C)[C@@H]2C2=CC[C@@H]4[C@@]5(C)C/C(=C/c6cccnc6)C(=O)C(C)(C)[C@@H]5CC[C@@]4(C)[C@]2(C)CC3)CC1", "growth": "16.4% (inactive)"}
{"smiles": "COc1c(C)c2c(c(O)c1C/C=C(\\C)CCC(=O)O)C(=O)OC2", "growth": "37.9% (inactive)"}
{"smiles": "c1ccc(CC(NCCNC(Cc2ccccc2)c2ccccc2)c2ccccc2)cc1", "note": "(stereo not given)", "growth": "-32.9% (active)"}
{"smiles": "N#Cc1ccc(-c2ccc(COc3ccc(CC4SC(=O)NC4=O)cc3)cc2)cc1", "note": "(stereo not given)", "growth": "5.4% (active)"}
{"smiles": "Cc1cccc(Cc2cnc(NC(=O)/C=C/c3ccco3)s2)c1", "growth": "31.2% (inactive)"}
{"smiles": "Clc1ccc2oc3c(NCCCn4ccnc4)c4ccccc4nc3c2c1", "growth": "51.6% (inactive)"}
{"smiles": "N#C/C(=C\\c1ccc(-c2ccc(Cl)cc2)o1)C(=O)Nc1ncc(Cc2ccc(Br)cc2)s1", "growth": "25.7% (inactive)"}
{"smiles": "COc1ccc(/C=C/c2nc(N3CCOCC3)c3nc(Cl)c(Cl)cc3n2)cc1OC", "growth": "101% (inactive)"}
{"smiles": "CCOC(=O)C/C(C)=N\\NC(=O)c1ccncc1", "growth": "110% (inactive)"}
{"smiles": "Oc1ccc(CN2CCC(N3CCOCC3)CC2)c2cccnc12", "growth": "36.6% (inactive)"}
{"smiles": "C=CCN(C)C", "growth": "102% (inactive)"}
{"smiles": "COc1cccc(Cc2cc(-c3ccccc3)nn(CC(=O)c3ccccc3)c2=O)c1", "growth": "90.6% (inactive)"}
{"smiles": "Cn1cc(-c2cnc3ccc(NC(=O)Nc4ccc(F)c(Br)c4)cc3n2)cn1", "growth": "-6.86% (active)"}
{"smiles": "Cc1cc(Nc2ccc(Cl)c(Cl)c2)nc(N)n1", "growth": "54.5% (inactive)"}
{"smiles": "O=C1C=CC(=CC=C2C=CN(CCCCCCCCCCCO)C=C2)C=C1", "growth": "-37.4% (active)"}
{"smiles": "Cn1c(COC(=O)NCCn2ccnc2)nc2c(N3CCOCC3)nc(-c3ccccc3)nc21", "growth": "-64.1% (active)"}
{"smiles": "O=C1N[C@H]2[C@H](CS[C@H]2CCCCC(=O)N(CCP(c2ccccc2)c2ccccc2)CCP(c2ccccc2)c2ccccc2)N1", "growth": "33.8% (inactive)"}
